Screens from PubChem.
This is a sample that favours compounds with a hit; in the whole collection about 11% have one here.
L3MBTL1 inh – qHTS Assay for the Inhibitors of L3MBTL1; Lethal(3)malignant brain tumor-like protein 1 (Homo sapiens), Q9Y468; AlphaScreen L3MBTL1–H3K9me1 peptide binding; Potency, µM (titrated, usually from 57.1 µM), actives largely listed as inhibitors; 0.66% of 230,000 active; also: nearly all actives have a fitted effect of over 60% in size
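Displacement of a biotinylated histone H3(1-15) peptide monomethylated at Lys9 (75 nM) from L3MBTL1 (50 nM) was measured by AlphaScreen after a 30 min room-temperature compound incubation; cefsulodin titration served as intraplate control.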
JMJD2A Tudor inh – qHTS Assay for Inhibitors of JMJD2A-Tudor Domain | AlphaScreen JMJD2A-Tudor / H3K4me3 peptide binding | Potency, µM (titrated, usually from 114 µM), usual class: inhibitors | 4.4% of 390,000 active | AID 504339, 2011; also: nearly all actives have a fitted effect of over 50% in size
G9a inh – qHTS Assay for Inhibitors of Histone Lysine Methyltransferase G9a; 8.8% of 350,000 active; Histone-lysine N-methyltransferase EHMT2 (Homo sapiens), Q96KQ7; G9a H3K9 monomethylation, AlphaScreen, 2 h; Potency, µM (top dose mostly 102 µM), most hits filed as inhibitors; also: nearly all actives have a fitted effect of over 75% in size
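Chemiluminescent proximity detection of H3K9 monomethylation, read after 10 min bead incubation in the dark. Reaction: 20 nM G9a, 500 nM biotin-H3K9 peptide, 20 uM SAM cofactor, 2 h, room temperature, following 15 min enzyme-compound preincubation.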
PI5P4Ka inh – qHTS for Inhibitors of phosphatidylinositol 5-phosphate 4-kinase (PI5P4K). Phosphatidylinositol 5-phosphate 4-kinase type-2 alpha (Homo sapiens), P48426. PI5P4Kalpha enzyme, ADP-Glo luminescence, 60 min; stronger effect = lower value. max response, %. 1.2% of 330,000 active. AID 652105, 2013; active = max response of -50% or lower; inconclusive = between -30% and -50%; inactive = -30% or higher; also: value at the top dose of about 77 µM
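Reactions run in 0.038 M HEPES pH 7.4, 0.28 mM EGTA, 0.1% CHAPS and 5% DMSO, with PI5P4Kalpha, substrate, compound and 5 microM ATP final, one hour at room temperature. Readout is ADP-Glo luminescence.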
HP1b chromo inh – HTS for Inhibitors of HP1-beta Chromodomain Interactions with Methylated Histone Tails | AID 540317, 2011 | 0.56% of 390,000 active | AlphaScreen HP1-beta / biotin-H3K9me3 peptide binding | Chromobox protein homolog 1 (Homo sapiens), P83916 | Potency, µM (series often up to 114 µM), actives largely listed as inhibitors; also: nearly all actives have a fitted effect of over 70% in size
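Compound inhibition of the preformed complex between 50 nM HP1-beta and 50 nM biotinylated H3K9me3 peptide was read by AlphaScreen. Buffer was PBS pH 7.4 with 0.01% Tween-20. Incubations ran 30 min at room temperature, with 10 ug/mL donor/acceptor beads.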
BAZ2B block – qHTS Assay for Inhibitors of BAZ2B. 4.4% of 360,000 active. Potency, µM (doses to about 114 µM), hits mostly inhibitors. AlphaScreen BAZ2B-H3K14Ac peptide displacement; also: nearly all actives have a fitted effect of over 60% in size
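Multi-concentration screen (max 110 uM) measuring displacement of acetylated histone H3 peptide from BAZ2B by AlphaScreen, using 50 nM protein, 50 nM peptide and 10 ug/mL streptavidin donor plus Ni-chelate acceptor beads.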
Numbers stand for hits; . = inactive; ? = inconclusive; / = no result given; [ ] = dose if it differs, or a comment. Unless noted, calls follow the shape of the dose curve; as a rule, active = well fitted inhibition curve with a large enough effect; inconclusive = small, poorly fitted or top-dose-only effect; inactive = no such curve, though single readings can be large or run the other way.

SMILES	L3MBTL1 inh	JMJD2A Tudor inh	G9a inh	PI5P4Ka inh	HP1b chromo inh	BAZ2B block
CN(Cc1ccccc1)C(=O)C1CCN(S(=O)(=O)c2ccc3c(c2)oc(=O)n3C)CC1	/	.	.	/	.	.
Cc1ccccc1NC(=O)CSc1nc(-c2cccs2)nc2cc(=O)[nH]n12	.	?	.[12.7 µM]	/	.	50µM
Cc1c(C(=O)N2CCN(S(=O)(=O)c3ccccc3)CC2)oc2ccccc12	.	?	.	.	.	.
Cn1cccc1C(=O)N1CCC[C@@]2(CCN(c3ccncc3)C2)C1	/	/	.[12.7 µM]	/	/	/
COc1cc(NC(=O)Cn2nnc(-c3ccc(C(F)(F)F)cc3)n2)c(C(=O)O)cc1OC	/	.	.	/	.	.
Cc1nc(C)c(-c2ccc(SCC(=O)Nc3cccc(C)c3C)nn2)s1	/	.	.	/	.	.
O=C(Cc1csc(NC(=O)Nc2cccc(Cl)c2)n1)NCc1cccnc1	.	.	35.5µM	.	.	?
N/C(=N\NS(=O)(=O)c1ccc(Cl)cc1)c1ccccn1	/	.	/	.	.	/
COC(=O)[C@H](C)[C@H](CC(C)C)NC(=O)[C@H](C)[C@H](CC(C)C)NC(=O)c1ccccn1	/	.	/	/	.	/
COCc1nnc(NC(=O)C2CCN(C(=O)c3ccccc3)CC2)s1	/	.	/	/	.	/
O=[N+]([O-])c1ccc(O)c(-c2nn[nH]n2)c1	/	3.16µM	?	-53.6	?	2.82µM
CCOC(=O)c1nn(-c2ccccc2C)c(=O)c2c(N)scc12	.	18µM	3.2µM	?	.	79µM
CC(=O)c1ccc(NC(=O)Cn2c(=O)n(Cc3ccco3)c(=O)c3sc4ccccc4c32)cc1	/	.	.	/	.	.
CS(=O)(=O)c1ccc(Cl)c(NC(=O)Cc2ccccc2F)c1	.	22.4µM	.	.	.	.
CN(C)C(=S)Nc1cccc(-c2n[nH]c(=S)o2)c1	/	?	22µM	.	.	.
Cc1nnc(NC(=O)c2ccccc2NC(=O)c2ccccc2)s1	.	.	50.1µM	.	.	.
COc1cccc(CNCc2ccc(C(=O)O)cc2)c1OC	.[11.4 µM]	.	.	.	.	.
COc1cc(OC)c2c(O)c3c(c(-c4c5c(c(O)c6c(OC)cc(OC)cc46)CO[C@@H](C)[C@H]5O)c2c1)[C@H](O)[C@H](C)OC3	?	50.1µM	.[12.7 µM]	-90.2	?	44.7µM
CCN(CC)S(=O)(=O)c1cccc(C(=O)c2c(C)cc3ccccn23)c1	.	.	.	.	.	.
COc1cccc(NC(=O)C(=O)N/N=C(\C)CC(=O)Nc2ccc(NC(C)=O)cc2)c1	/	.	71µM	.	.	.
CCOC(=O)COc1ccc(CC)cc1C(=O)c1ccn2nc(-c3ccc(F)cc3)cc2n1	/	.	.	/	.	.
CC(C)CN(CC(C)C)CC(O)Cn1cc(/C=C/C(=O)c2ccccc2)c2ccccc21 (centres undefined)	/	.	.	/	.	89µM
COC(=O)Cc1cc(=O)n2[nH]cnc2n1	.	.	.[0.501 µM]	.	.	79µM
O=C1C=CC(=Nc2cccc3c2C(=O)c2ccccc2-3)O1	/	.	/	.	.	/
COc1ccccc1NC(=O)Nc1ccc(N2CCOCC2)cc1	/	?	32µM	.	.	.
Cc1nc2ccccc2n1/C(=N\S(=O)(=O)c1ccccc1)c1ccccc1	.	.	50µM	.	.	.
COc1ccccc1/C=C(\C#N)c1nc(-c2cc3ccccc3oc2=O)cs1	/	.	.	/	.	.
CN(C)c1ccc(C(CNS(=O)(=O)c2ccccc2)N2CCc3ccccc32)cc1 (centres undefined)	/	13µM	.[12.7 µM]	/	?	22µM
CC(C)CCNC(=O)CN1C(=O)c2cccnc2Sc2ccccc21	/	.	.	/	.	.
O=C1Nc2ccccc2/C1=C/c1cccnc1	/	.	.	.	.	.
